Assay outcomes deposited in PubChem by NMMLSC.
Most compounds without a hit are left out; they make up all but 1.1% or so of the library.
RPL19A TOR yeast – modulators of TOR pathway RPL19A-GFP in S. cerevisiae. AID 2025. percent response vs DMSO, % at 10 µM. S. cerevisiae RPL19A-GFP strain, flow cytometry, 3 h; stronger effect = lower value. 0.3% of 330,000 active;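 active means percent response vs DMSO below 50%; inconclusive means fewer than 70 events counted for the yeast strain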;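 further: median channel GFP fluorescence of the barcoded RPL19A-GFP strain; ratio of sample median GFP to plate DMSO average so 100% = DMSO; lower means less RPL19A-GFP as with rapamycin TOR inhibition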
VLA-4 inh – inhibition in a human VLA-4 binding assay; P13612; VLA-4 expressing cells, ligand binding flow cytometry; inhibition, % (about 7 µM as worked out from the volumes in the protocol); 0.2% of 330,000 active; AID 2557; in the data active means inhibition above about 50%
Target sequence (P13612 whole entry, looked up): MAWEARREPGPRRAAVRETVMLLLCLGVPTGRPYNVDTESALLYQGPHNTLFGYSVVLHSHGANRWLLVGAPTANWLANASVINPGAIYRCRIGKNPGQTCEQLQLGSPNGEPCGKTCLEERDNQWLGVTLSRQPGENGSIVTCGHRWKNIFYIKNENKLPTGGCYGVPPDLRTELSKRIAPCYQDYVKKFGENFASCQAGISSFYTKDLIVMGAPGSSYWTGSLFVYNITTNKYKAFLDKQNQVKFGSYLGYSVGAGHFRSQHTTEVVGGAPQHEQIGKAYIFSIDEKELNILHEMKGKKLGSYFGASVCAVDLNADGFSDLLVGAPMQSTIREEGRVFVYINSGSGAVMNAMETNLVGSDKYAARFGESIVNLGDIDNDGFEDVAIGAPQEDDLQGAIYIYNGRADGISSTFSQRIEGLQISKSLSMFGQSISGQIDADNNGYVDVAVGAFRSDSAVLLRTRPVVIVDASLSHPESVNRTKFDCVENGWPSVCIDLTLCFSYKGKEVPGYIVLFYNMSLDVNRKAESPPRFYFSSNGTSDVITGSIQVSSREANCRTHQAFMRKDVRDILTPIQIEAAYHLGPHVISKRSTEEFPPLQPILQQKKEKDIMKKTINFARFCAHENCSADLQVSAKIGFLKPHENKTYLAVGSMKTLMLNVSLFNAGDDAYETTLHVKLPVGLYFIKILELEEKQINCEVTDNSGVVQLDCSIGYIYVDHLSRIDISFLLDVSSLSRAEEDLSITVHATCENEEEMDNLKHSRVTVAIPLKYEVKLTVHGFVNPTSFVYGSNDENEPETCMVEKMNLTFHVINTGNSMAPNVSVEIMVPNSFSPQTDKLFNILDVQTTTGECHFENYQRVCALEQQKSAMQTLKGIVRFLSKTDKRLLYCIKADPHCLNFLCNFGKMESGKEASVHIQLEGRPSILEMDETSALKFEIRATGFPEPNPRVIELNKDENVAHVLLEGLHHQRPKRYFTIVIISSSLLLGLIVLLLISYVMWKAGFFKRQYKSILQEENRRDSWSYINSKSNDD
AGP1 TOR yeast – yeast TOR pathway AGP1-GFP modulation | AID 2066 | 0.02% of 320,000 active | S. cerevisiae AGP1-GFP multiplex flow cytometry, 3 h; GFP as percent of DMSO wells | GFP response vs DMSO, % at 10 µM;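 active means GFP response relative to DMSO above a set limit, near screen average plus 3 SD, cut at about 150% in these data; inconclusive means fewer than 70 cells counted for the yeast strain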;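 further: median GFP channel fluorescence of the gated AGP1 strain per well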
MEP2-GFP yeast – yeast TOR pathway MEP2-GFP modulation | AID 2016 | S. cerevisiae MEP2-GFP strain, flow cytometry GFP, 3 h; 100% = DMSO control level | 0.51% of 330,000 active | GFP response vs DMSO, % at 10 µM;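 active means GFP response versus DMSO above a set limit, roughly screen mean plus 3 SD, cut at about 180% in these data; inconclusive means fewer than 70 cells counted for a yeast strain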;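 further: median GFP fluorescence of the barcode-gated MEP2-GFP cells per well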
CIT2 TOR yeast – modulators of TOR pathway CIT2-GFP in S. cerevisiae. S. cerevisiae CIT2-GFP strain, flow cytometry, 3 h; 100 means same as DMSO wells. GFP response vs DMSO, % at 10 µM. 0.065% of 320,000 active;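 active means GFP response relative to DMSO above a set limit, near the screen mean plus 3 SD, cut at about 150% in these data; inconclusive means Fewer than 70 cells measured for a yeast strain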;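 further: ratio of well median GFP fluorescence to mean of DMSO wells on the plate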
LAP4-GFP MLPCN – yeast TOR pathway LAP4-GFP modulation; S. cerevisiae LAP4-GFP multiplex, flow cytometry GFP, 3 h; median GFP as percent of DMSO wells; AID 2023; 0.34% of 320,000 active; GFP response vs DMSO, % at 10 µM;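 active means GFP response vs DMSO above a set limit, about the screen mean plus 3 SD, cut at about 150% in these data; inconclusive means under 70 cell events counted for the yeast strain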
VLA-4 allo CP – human VLA-4 allosteric modulation in cherry picked compounds. shares compounds with VLA-4 inh. U937 cells, HUTS-21 LIBS mAb binding, flow cytometry; LDV ligand present at threefold Kd. inhibition, % at 6.7 µM. 2% of 1,300 active. AID 2813; in the data active means inhibition above about 40%;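 further: 0% = ligand without compound and 100% = no ligand background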
An asterisk follows results filed as active; i = inactive; ? = inconclusive; / = no result given.

SMILES	RPL19A TOR yeast	VLA-4 inh	AGP1 TOR yeast	MEP2-GFP yeast	CIT2 TOR yeast	LAP4-GFP MLPCN	VLA-4 allo CP
CSCCC(NC(=O)c1ccco1)C(=O)OCC(=O)N1c2ccccc2NC(=O)C1(C)C (centres undefined)	102	6	104	97	93	102	/
C=CCn1c(C)nnc1SCC(=O)c1[nH]c(C)c(C(C)=O)c1C	101	3	104	95	96	93	/
COc1ccccc1CC(=O)N1CCN(S(=O)(=O)c2ccccc2F)CC1	102	52*	104	100	97	106	-7
CNc1nc(C)nc(-n2nc(C)cc2C)n1	101	-7	99	105	98	103	-1
COc1cccc(NC(=O)CN(C)C(=O)c2ccccc2-c2nc3ccccc3s2)c1	100	25	103	102	94	112	/
NS(=O)(=O)c1ccc(CNC(=O)Cc2ccccc2F)cc1	106	2	95	100	108	97	/
O=C(CNc1ccccc1)N/N=C/c1c(O)ccc2ccccc12	99	50*	100	90	98	95	-3
N#Cc1ccccc1S(=O)(=O)N1CCN(CC(=O)Nc2ccccc2C(=O)NC2CC2)CC1	98	-11	104	97	100	106	/
Cc1cc(C)c(C(=O)COC(=O)Cn2c(C)csc2=O)cc1C	103	-15	100	105	100	100	/
CC(=O)c1c(C)[nH]c(C(=O)CSc2nnc(C3CCCCC3)n2N)c1C	98	52*	102	100	94	97	4
COc1ccc(-c2sc3ccccc3c2-c2ccc(OCCN3CCCCC3)cc2)cc1	84	6	83	89	80	103	7
Cc1c(C)c2cc(Cl)c(O)c(CN(C)C)c2oc1=O	67	9	23	129	?	94	/
CC1CCCC(C)N1C(=O)c1ccc(S(=O)(=O)NCc2ccco2)cc1 (centres undefined)	107	12	105	106	105	88	/
CC(C)(C)c1ccc(C(=O)NNC(=O)CCC(=O)Nc2ccccc2)cc1	90	2	95	96	98	102	/
COc1cccc(CN(C(=O)c2cc3ccccc3oc2=O)C2CCS(=O)(=O)C2)c1 (centres undefined)	109	-1	110	107	119	107	/
O=C(N/N=C/c1c(F)cccc1Cl)C(=O)N1CCCCCC1	101	6	97	101	100	99	/
Cc1nc(CSc2ccccc2)cc(=O)[nH]1	100	-1	99	103	103	93	/
CC(OC(=O)c1ccc(O)cc1)C(=O)Nc1cc(C(F)(F)F)ccc1Cl (centres undefined)	99	4	97	97	77	88	-9
CCCNC(=O)Cn1c(=O)oc2cc(S(=O)(=O)N3CCCC3)ccc21	101	57*	104	97	98	104	-3
COC(=O)C1=C(N)OC2=C(C(=O)CCC2)C1c1cccnc1 (centres undefined)	96	-11	101	98	86	100	/
COc1cc(CC(=O)OCC(=O)c2ccc3c(c2)OCCO3)cc(OC)c1OC	99	91*	/	106	91	91	-6
Cc1cc(C(=O)NNCc2ccccc2)no1	104	56*	104	97	101	108	6
Cn1cnnc1SCc1ccc(C(=O)N=Nc2c(O)n(C)c3ccccc23)cc1	98	-1	101	101	102	101	/
CC(NC(=O)c1ccccc1F)c1nnc(SCC(=O)Nc2nccs2)n1C (centres undefined)	102	-1	101	101	105	100	3
Cc1cc(C(=O)CN2CCCC(C)C2)c(C)n1-c1ccc(F)cc1 (centres undefined)	96	42	92	97	96	87	-10
SMILES	RPL19A TOR yeast	VLA-4 inh	AGP1 TOR yeast	MEP2-GFP yeast	CIT2 TOR yeast	LAP4-GFP MLPCN	VLA-4 allo CP
O=C(NCCC1=CCCCC1)C1CCN(c2nnc(-n3cccc3)s2)CC1	98	56*	104	105	92	117	5
FC(F)(F)c1cccc(NC(=S)Nc2ccc(Cl)cc2Cl)c1	102	90*	100	113	94	112	11
C/C(=N\NC(=O)Cc1c(C)[nH][nH]c1=O)c1ccc2ccccc2c1	104	61*	98	107	108	97	-16
CC(C(=O)c1ccccc1)[n+]1cccc(Br)c1 (centres undefined)	106	-3	102	118	98	109	/
Cc1c(NC(=O)CSc2nc(-c3ccco3)cc(C(F)(F)F)n2)c(=O)n(-c2ccccc2)n1C	112	93*	112	114	109	102	i
Cc1cc2nc3c(c(=O)n2[nH]1)CCCC3	99	91*	102	103	103	99	2
C[C@H]([C@H](O)c1ccccc1)N(C)C(=O)CN	99	51*	88	89	93	138	-1
C[C@H](C(O)c1ccccc1)N(C)C(=O)CN (some centres undefined)	98	-3	81	91	80	102	/
Cc1ccc([C@H]2C(C(=O)O)=C[C@@H](CC3CCCC3)N2S(=O)(=O)c2ccc(C)cc2)cc1	104	48	96	96	89	102	/
CC(=O)Nc1cccc(C(=O)N2CCC(n3nccc3NC(=O)CC(C)C)CC2)c1	105	1	93	94	87	87	/
CCOc1ccc(NS(=O)(=O)c2cc(C(=O)NCCN3CCOCC3)ccc2C)cc1	101	-10	102	107	110	104	/
OCCC1CN(Cc2cnc(-c3ccccc3)s2)CCN1C1CCCC1 (centres undefined)	102	43	101	102	102	102	4
CCOCCCNC(=O)/C(C#N)=C/c1cc(Br)c(O)c(Br)c1	/	/	/	/	/	/	22
Cc1ccc(S(=O)(=O)N2[C@@H](c3ccc(Br)cc3)C(C(=O)O)=C[C@H]2C(C)(C)C)cc1	87	52*	84	86	80	84	-1
Cc1ccc(/C=N/NC(=O)Cc2ccc(Cl)cc2)s1	102	-6	91	104	99	89	/
COCCNC(=O)/C(C#N)=C/c1cc(Br)c(O)c(OC)c1	97	-12	94	96	95	93	1
O=c1c2[nH]c3ccc(F)cc3c2ncn1Cc1ccncc1	101	3	101	95	88	105	-2
